According to the supplement of paper PMC10849652:
The full data set covers some 7,900 targets. This sample favours those with a hit. About 0.6% of all pairs of compound and target were hits.

Key:
Assay in all cases: log2 fold change, soluble protein after heating vs DMSO (PISA); higher = thermal stabilisation; K562 cells, 10 uM, 30 min; active = over 0.2 and 3.5 SD of the protein, either way, in both replicates (recomputed)
[1] = compound: C1=CC=C(C=C1)[C@H](COC2=CC3=C(C=C2)NC(=O)N3)NC(=O)C4=CC=CN(C4=O)CC5=CC(=C(C=C5)F)F
Outline: (§1)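 Values are thermal stability changes relative to control samples and are taken from duplicates. They are stated as log2 fold changes. Before quantification by TMTpro 16plex LC-MS/MS with equalised channel sums, K562 cells at 2×10^6 cells/mL were treated with 10 μM compound for 30 min, heated in aliquots for 3 min across 48°C-58°C, pooled, extracted in PBS with 0.5% NP-40 at 4°C, and centrifuged at 21,000xg for 90 min to give the soluble supernatant.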

[2] = compound: CC1=C(SC2=C1C(=N[C@H](C3=NN=C(N32)C)CC(=O)N)C4=CC=C(C=C4)Cl)C
Outline: as §1

[3] = compound: CC1=C2C(=CC=C1)N=C(N(C2=O)C3=CC=CC=C3C)CN4C=NC5=C(N=CN=C54)N
Outline: as §1

[4] = compound: Cc1sc2c(c1C)C(c1ccc(Cl)cc1)=N[C@@H](CC(=O)OC(C)(C)C)c1nnc(C)n1-2
Outline: as §1

[5] = compound: c1ccc([C@@H]2C[C@H]2NC2CCNCC2)cc1
Outline: as §1

Measured: log2 fold change

DHFR (UniProt P00374)
UniProt P00374, sequence (P00374 whole entry, looked up): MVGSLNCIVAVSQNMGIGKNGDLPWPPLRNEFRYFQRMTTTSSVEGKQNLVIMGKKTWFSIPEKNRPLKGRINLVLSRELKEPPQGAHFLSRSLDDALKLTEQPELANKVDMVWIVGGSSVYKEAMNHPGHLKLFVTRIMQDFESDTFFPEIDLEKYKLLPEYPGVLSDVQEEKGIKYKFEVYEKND
inactive: [1] -0.077 | [2] -0.014 | [3] 0.083 | [4] 0.058 | [5] 0.396

CUTA isoform 2 (UniProt O60888)
UniProt O60888, sequence (O60888 whole entry, looked up): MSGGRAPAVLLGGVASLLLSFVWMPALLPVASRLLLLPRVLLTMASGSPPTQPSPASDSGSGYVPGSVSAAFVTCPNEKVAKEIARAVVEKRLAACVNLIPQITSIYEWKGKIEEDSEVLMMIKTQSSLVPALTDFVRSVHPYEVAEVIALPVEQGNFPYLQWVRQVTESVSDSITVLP
inactive: [1] 0.099 | [2] 0.116 | [3] -0.289 | [4] -0.123 | [5] 0.015

ENTPD7 (UniProt Q9NQZ7)
UniProt Q9NQZ7, sequence (Q9NQZ7 whole entry, looked up): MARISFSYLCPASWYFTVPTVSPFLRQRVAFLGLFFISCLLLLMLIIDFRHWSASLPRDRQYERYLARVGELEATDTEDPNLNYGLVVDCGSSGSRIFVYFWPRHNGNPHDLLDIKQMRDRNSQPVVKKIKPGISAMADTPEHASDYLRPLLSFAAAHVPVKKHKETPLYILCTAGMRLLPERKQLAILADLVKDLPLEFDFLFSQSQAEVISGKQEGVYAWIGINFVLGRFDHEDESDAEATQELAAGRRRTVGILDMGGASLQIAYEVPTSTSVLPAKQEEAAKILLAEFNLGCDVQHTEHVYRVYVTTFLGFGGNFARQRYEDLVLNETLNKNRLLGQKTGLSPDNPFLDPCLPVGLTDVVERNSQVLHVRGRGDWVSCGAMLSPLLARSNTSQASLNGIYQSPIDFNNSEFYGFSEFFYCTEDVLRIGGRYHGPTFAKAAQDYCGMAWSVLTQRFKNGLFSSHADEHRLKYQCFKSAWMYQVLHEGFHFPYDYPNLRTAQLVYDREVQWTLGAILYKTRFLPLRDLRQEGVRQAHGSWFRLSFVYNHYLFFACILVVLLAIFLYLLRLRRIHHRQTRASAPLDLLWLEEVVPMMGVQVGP
inactive: [1] 0.066 | [4] 0.173

DPYSL2 (UniProt Q16555)
inactive: [1] -0.012 | [2] 0.072 | [3] 0.093 | [4] 0.01 | [5] 0.014

ENTR1 (UniProt Q96C92)
inactive: [3] 0.191

EEF1D isoform 3 (UniProt P29692)
UniProt P29692, sequence (P29692 whole entry, looked up): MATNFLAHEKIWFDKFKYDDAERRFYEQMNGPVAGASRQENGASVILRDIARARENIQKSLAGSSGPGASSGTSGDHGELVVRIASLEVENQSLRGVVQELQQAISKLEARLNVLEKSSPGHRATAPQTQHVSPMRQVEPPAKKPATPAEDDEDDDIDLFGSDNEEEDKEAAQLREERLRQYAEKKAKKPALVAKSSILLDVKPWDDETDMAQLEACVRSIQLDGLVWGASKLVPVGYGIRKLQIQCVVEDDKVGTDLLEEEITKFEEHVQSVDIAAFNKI
inactive: [4] -0.694

EIF3J isoform 2 (UniProt O75822)
UniProt O75822, sequence (O75822 whole entry, looked up): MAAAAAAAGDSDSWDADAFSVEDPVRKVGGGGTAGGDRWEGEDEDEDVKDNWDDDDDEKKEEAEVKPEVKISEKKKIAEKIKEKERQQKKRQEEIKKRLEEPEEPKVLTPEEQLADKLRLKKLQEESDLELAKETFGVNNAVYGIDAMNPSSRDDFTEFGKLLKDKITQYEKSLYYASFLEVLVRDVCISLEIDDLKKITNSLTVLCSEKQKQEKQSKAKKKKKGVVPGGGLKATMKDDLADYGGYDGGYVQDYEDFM
inactive: [1] 0.092 | [3] 0.25 | [4] 0.049

DCP2 (UniProt Q8IU60)
inactive: [2] -0.121 | [3] -0.044 | [4] 0.077 | [5] 0.068

DERPC (UniProt P0CG12)
UniProt P0CG12, sequence (P0CG12 whole entry, looked up): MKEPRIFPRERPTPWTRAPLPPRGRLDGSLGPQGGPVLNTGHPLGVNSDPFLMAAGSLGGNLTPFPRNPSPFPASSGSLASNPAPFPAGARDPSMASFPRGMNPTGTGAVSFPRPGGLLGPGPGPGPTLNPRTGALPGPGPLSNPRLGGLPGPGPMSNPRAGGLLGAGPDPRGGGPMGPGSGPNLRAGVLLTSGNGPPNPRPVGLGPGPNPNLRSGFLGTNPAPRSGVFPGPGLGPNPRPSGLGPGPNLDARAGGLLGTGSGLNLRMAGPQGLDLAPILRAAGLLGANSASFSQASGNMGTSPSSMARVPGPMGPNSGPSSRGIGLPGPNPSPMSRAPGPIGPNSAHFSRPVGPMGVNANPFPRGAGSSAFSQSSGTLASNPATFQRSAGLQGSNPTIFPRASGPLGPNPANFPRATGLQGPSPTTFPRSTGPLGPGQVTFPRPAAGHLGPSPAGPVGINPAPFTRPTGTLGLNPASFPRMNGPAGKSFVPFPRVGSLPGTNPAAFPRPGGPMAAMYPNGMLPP
inactive: [1] 0 | [3] -0.015

EHBP1 (UniProt Q8NDI1)
UniProt Q8NDI1, sequence (Q8NDI1 whole entry, looked up): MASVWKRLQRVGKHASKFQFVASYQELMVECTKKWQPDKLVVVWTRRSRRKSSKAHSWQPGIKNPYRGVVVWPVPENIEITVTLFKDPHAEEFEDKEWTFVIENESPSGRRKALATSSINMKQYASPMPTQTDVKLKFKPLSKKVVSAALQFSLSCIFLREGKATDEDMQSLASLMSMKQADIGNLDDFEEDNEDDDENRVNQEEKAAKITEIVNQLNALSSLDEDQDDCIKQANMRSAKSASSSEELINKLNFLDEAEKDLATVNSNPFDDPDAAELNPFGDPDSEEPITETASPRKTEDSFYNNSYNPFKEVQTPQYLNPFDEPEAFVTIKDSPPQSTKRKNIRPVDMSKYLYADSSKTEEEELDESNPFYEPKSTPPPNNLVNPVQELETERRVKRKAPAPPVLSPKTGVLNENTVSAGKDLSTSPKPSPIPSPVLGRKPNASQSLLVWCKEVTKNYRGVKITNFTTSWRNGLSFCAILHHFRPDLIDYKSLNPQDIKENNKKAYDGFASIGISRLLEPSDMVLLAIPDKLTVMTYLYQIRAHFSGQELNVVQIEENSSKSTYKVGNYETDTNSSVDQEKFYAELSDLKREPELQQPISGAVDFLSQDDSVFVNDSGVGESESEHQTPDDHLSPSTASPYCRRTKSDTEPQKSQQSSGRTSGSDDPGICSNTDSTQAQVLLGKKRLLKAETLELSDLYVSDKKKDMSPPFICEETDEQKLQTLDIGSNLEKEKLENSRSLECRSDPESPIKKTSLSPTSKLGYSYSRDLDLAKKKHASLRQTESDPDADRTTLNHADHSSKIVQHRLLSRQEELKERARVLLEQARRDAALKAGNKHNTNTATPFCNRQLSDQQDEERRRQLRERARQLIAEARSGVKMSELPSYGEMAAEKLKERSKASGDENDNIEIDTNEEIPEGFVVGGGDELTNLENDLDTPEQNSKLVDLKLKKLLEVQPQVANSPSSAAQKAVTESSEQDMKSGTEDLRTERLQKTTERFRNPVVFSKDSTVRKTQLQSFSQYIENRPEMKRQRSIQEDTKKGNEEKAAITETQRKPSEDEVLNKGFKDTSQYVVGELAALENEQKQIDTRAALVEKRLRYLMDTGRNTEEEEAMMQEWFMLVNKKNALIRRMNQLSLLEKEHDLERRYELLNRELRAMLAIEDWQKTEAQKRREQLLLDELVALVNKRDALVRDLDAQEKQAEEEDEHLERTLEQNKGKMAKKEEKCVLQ
inactive: [2] -0.163 | [4] 0.041 | [5] 0.229

CTNNBL1 (UniProt Q8WYA6)
UniProt Q8WYA6, sequence (Q8WYA6 whole entry, looked up): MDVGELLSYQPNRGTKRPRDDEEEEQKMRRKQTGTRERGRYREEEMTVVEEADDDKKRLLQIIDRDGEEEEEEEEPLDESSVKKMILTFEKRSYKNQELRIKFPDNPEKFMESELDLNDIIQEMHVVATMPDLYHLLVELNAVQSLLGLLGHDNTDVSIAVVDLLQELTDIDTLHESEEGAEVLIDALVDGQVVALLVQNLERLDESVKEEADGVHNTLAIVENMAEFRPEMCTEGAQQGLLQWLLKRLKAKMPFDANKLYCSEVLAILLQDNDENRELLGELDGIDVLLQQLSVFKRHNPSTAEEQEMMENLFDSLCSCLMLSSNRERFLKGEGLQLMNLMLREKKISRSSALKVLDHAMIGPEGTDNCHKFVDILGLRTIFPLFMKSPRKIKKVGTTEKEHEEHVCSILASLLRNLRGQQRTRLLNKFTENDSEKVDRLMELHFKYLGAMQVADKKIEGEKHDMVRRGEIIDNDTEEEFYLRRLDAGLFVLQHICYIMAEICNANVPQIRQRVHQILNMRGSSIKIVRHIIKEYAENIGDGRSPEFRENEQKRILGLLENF
inactive: [1] 0.029 | [3] 0.17

DLK1 (UniProt P80370)
UniProt P80370, sequence (P80370 whole entry, looked up): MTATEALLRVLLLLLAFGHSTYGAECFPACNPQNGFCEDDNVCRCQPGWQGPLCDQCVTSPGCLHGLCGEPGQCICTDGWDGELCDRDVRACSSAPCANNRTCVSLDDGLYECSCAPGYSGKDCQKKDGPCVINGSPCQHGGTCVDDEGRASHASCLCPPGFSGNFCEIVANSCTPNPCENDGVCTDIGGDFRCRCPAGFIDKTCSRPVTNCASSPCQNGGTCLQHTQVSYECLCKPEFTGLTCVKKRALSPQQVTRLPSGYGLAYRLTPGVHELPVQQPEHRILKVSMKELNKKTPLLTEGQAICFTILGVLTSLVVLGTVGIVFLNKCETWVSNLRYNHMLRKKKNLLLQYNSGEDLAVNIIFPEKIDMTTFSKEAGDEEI
inactive: [2] 0.065 | [3] 0.198 | [5] 0.051

CYP24A1 (UniProt Q07973)
UniProt Q07973, sequence (Q07973 whole entry, looked up): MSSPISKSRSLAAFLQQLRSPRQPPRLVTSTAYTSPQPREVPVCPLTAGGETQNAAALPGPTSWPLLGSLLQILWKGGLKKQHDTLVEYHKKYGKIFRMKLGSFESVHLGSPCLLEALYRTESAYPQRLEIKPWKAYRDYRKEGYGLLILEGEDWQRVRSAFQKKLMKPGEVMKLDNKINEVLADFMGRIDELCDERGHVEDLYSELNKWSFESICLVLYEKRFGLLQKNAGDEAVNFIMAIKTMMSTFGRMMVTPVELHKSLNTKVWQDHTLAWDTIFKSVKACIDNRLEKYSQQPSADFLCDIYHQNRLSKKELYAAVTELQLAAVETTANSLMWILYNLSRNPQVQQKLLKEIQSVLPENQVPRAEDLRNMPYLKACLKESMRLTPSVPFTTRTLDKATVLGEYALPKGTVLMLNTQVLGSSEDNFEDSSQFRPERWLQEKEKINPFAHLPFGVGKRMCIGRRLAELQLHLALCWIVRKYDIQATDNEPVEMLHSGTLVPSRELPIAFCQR
inactive: [1] 0.17 | [3] -0.175 | [4] 0.266
